Experimental findings from PubChem BioAssay (Tox21) are described below.

Assay [1] can be described thus: qHTS assay to identify small molecule antagonists of the estrogen receptor beta (ER-beta) signaling pathway - cell viability counter screen (AID 1259382).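 Further: HEK293T cells carrying ER-beta-UAS-bla reporter stimulated with estradiol; series mostly up to about 92 µM; nearly all actives have a fitted effect of over 55% in size.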 In a few lines:
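In this multiplexed counter screen, cells were seeded at 2,000 per well in medium with 2% charcoal-stripped FBS and incubated 6 hr before compound and 1nM final E2 were added. Sixteen hours later, ATP-based luminescence reported viability.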
(In qHTS, concentration-response curves come from the screen itself.)

Assay [2] can be described thus: qHTS assay to identify small molecule agonists of the estrogen receptor alpha (ER-alpha) signaling pathway in the presence of an antagonist - cell viability counter screen (AID 1259386).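 Further: cells exposed to compounds for 22 h at 37 °C before the viability read; nearly all actives have a fitted effect of over 30% in size.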 Further: potency means the concentration at half of the fitted maximal effect. On activity change, negative = cytotoxicity: series mostly up to about 92 µM. In a few lines: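 Viability counter screen using VM7Luc4E2 (full-length ER-alpha, four ERE-luciferase). The cells were treated with compounds alongside ICI-182,780 10.0nM for 22hr, and live-cell protease fluorescence was quantified with CellTiter-Fluor.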

Assay [3] addresses Progesterone receptor (Homo sapiens) (UniProt P06401). The assay is described as follows: qHTS assay to identify small molecule agonists of the progesterone receptor (PR) signaling pathway (AID 1346784; calls by dose curve; further: nearly all actives have a fitted effect of over 30% in size; further: potency means the concentration at half of the fitted maximal effect). An outline of the steps:
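Using charcoal-stripped serum (2%) to limit endogenous steroids, PR-UAS-bla HEK 293T cells received compounds for 16 hr at 37C after 6 hr plating; beta-lactamase FRET fluorescence was recorded following 2 hr substrate loading at room temperature.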

The target is the same in assay [4]. The assay can be described thus: qHTS assay to identify small molecule antagonists of the progesterone receptor (PR) signaling pathway (AID 1346795; active means well fitted inhibition curve with a large enough effect in the signal ratio in the repeat runs, not every such curve was filed as active; the % refers to the signal ratio). In a few lines:
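Inhibition of R5020-induced (1 nM final) beta-lactamase reporter signal in PR-UAS-bla HEK293T cells was scored by FRET fluorescence after overnight (16 hr) compound treatment.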

The nature of assay [5]: qHTS assay to identify small molecule agonists of the progesterone receptor (PR) signaling pathway - cell viability counter screen (AID 1346799; calls by dose curve; further: nearly all actives have a fitted effect of over 45% in size). An outline of the steps: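 Cytotoxicity in PR-bla HEK293T cells: 16 h compound, 37C; CellTiter-Glo added post-FRET read; luminescence after 30 min RT.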
The nature of assay [6]: qHTS assay to identify small molecule agonists of the TGF-beta/Smad signaling pathway (AID 1346859; active means well fitted activation curve with a large enough effect in the signal ratio in the repeat runs, not every such curve was filed as active; the % refers to the signal ratio; further: series mostly up to about 77 µM). In a few lines:
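Stable Smad binding element-beta-lactamase HEK 293T cells; 5 hr compound exposure at 37 C under 5% CO2; 2 hr room-temperature substrate step; fluorescence excited at 405 nm, collected at 460 nm and 530 nm.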

The target in assay [7] is Thyrotropin-releasing hormone receptor (Homo sapiens) (UniProt P34981). The assay is described as follows: qHTS assay to identify small molecule antagonists of the thyrotropin-releasing hormone receptor (TRHR) signaling pathway (AID 1346877; active means well fitted inhibition curve with a large enough effect in the repeat runs, not every such curve was filed as active; further: series mostly up to about 51 µM). In a few lines: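 Following an 18 h incubation at 37 °C and a 2 h calcium dye load, TRHR-HEK293 cells were exposed to compound (5 min, room temperature) and challenged with TRH, 1 nM final.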

For assay [8] the target is unchanged. The assay can be described thus: qHTS assay to identify small molecule agonists of the thyrotropin-releasing hormone receptor (TRHR) signaling pathway (AID 1346891; calls by dose curve;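 further: HEK293 cells expressing TRHR with calcium dye readout; series mostly up to about 58 µM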). In a few lines:
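In 1536-format, 1500 TRHR-Hek293 cells per well grew 18 h, took up calcium dye for 2 h at 37 °C, received compound, and were read kinetically; 15-point titrations, triplicates.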

A short description of assay [9]: Human pregnane X receptor (PXR) small molecule agonists, qHTS cell viability counter screen (AID 1346977). Further: nearly all actives have a fitted effect of over 50% in size. In a few lines: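 Readout is CellTiter-Fluor fluorescence from PXR-Luc HepG2 cells. Plated cells rested 5hr, then were treated with compounds for 24hr at 37C and 5% CO2, with reagent present during the last hour.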
Assay [10] in a line: Caspase-3/7 induction in HepG2 cells by small molecules, qHTS assay (AID 1346978). Further: nearly all actives have a fitted effect of over 15% in size. An outline of the steps:
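Caspase-3/7 induction was measured by Caspase-Glo 3/7 luminescence (30 min, room temperature) after a 17 hr compound exposure of wild-type HepG2 cells seeded at 2,000 per well and pre-incubated 5 hr.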

Assay [11] is described as follows: Caspase-3/7 induction in CHO-K1 cells by small molecules, qHTS cell viability counter screen (AID 1346979). Further: nearly all actives have a fitted effect of over 35% in size. Further: potency means the concentration at half of the fitted maximal effect. In a few lines:
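To flag cytotoxic compounds, treated CHO-K1 wild-type cells were given CellTiter-Fluor at 16hr and read fluorescently after 1hr at 37C; the caspase-3/7 luminescence was measured in these same wells.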

The nature of assay [12]: Caspase-3/7 induction in CHO-K1 cells by small molecules, qHTS assay (AID 1346980). Further: nearly all actives have a fitted effect of over 15% in size. In a few lines:
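Luminescent Caspase-Glo 3/7 read (30min, room temperature) quantified apoptosis induction. Cells were wild-type CHO-K1, treated with compound for 17hr at 37 C and 5% CO2.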

Assay [13] can be described thus: Caspase-3/7 induction in HepG2 cells by small molecules, qHTS cell viability counter screen (AID 1346981). Further: nearly all actives have a fitted effect of over 30% in size. Further: potency means the concentration at half of the fitted maximal effect. On activity change, negative = cytotoxicity: series mostly up to about 92 µM. In a few lines:
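Viability determined by CellTiter-Fluor fluorescence in HepG2 wells also used for the luminescent Caspase-Glo 3/7 read. Compounds were present for 16 hr at 37 C, 5% CO2 before reagent addition.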

In assay [14] the target is Nuclear receptor subfamily 1 group I member 2 (Homo sapiens) (UniProt O75469). The assay is described as follows: Human pregnane X receptor (PXR) small molecule agonists, qHTS assay (AID 1346982). Further: nearly all actives have a fitted effect of over 35% in size. Further: potency means the concentration at half of the fitted maximal effect. An outline of the steps: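 Compound-induced hPXR transactivation of a CYP3A4 luciferase reporter was scored in HepG2 PXR-Luc cells over 24 hr at 37 C, 5% CO2, by luminescence.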

The nature of assay [15]: qHTS assay to identify small molecule antagonists of the progesterone receptor (PR) signaling pathway - cell viability counter screen (AID 1346798). Further: series mostly up to about 92 µM; nearly all actives have a fitted effect of over 50% in size. In a few lines:
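ATP content as viability readout: CellTiter-Glo luminescence, 30 min room temperature, in PR-UAS-bla HEK293T cells after 16 hr compound/R5020 treatment at 37C and 5% CO2.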

Assay [16] is described as follows: qHTS assay to identify small molecule antagonists of the TGF-beta/Smad signaling pathway - cell viability counter screen (AID 1346824). Further: nearly all actives have a fitted effect of over 50% in size. In a few lines: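 Cytotoxicity counter-screen run in the same wells as the beta-lactamase Smad reporter read: CellTiter-Glo luminescence after 30 min at room temperature. HEK 293T SBE-bla cells had 5 hr compound exposure at 37 C with TGF-beta1 (0.25 ng/mL stock).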

Assay [17] is described as follows: qHTS assay to identify small molecule agonists of the TGF-beta/Smad signaling pathway - cell viability counter screen (AID 1346829). Further: top concentration of the series differs between compounds; nearly all actives have a fitted effect of over 45% in size. In a few lines: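 Compound-treated SBE-bla HEK 293T cells (5 hr, 37 C) were assessed for viability with CellTiter-Glo in parallel with the reporter read.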
Assay [18] can be described thus: qHTS assay to identify small molecule agonists or antagonists of the thyroid stimulating hormone receptor (TSHR) signaling pathway - wild type cell line counter screen (AID 1259384; calls by dose curve). In a few lines: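 Counter screen in untransfected Hek293: compounds (15-point titration, triplicate) plus phosphodiesterase inhibitor Ro20-1724 added after 18 h plating; 30 min RT. Intracellular cAMP via competitive d2/cryptate immunoassay, 1 h incubation.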

Values without a mark were called inactive. Results filed as inconclusive are left out. The source made the active and inactive calls. Unless noted, the call rests on the fitted dose curve; in most records, active means well fitted curve in the direction sought with a large enough effect in the repeat runs; inconclusive means weak or mixed curves; inactive means no such curve, though single readings can be large; an effect the other way counts as inactive or inconclusive.
On the % scale 0 is the no-effect control and ±100 the full control effect.

Chain of Nuclear receptor subfamily 1 group I member 2 (Homo sapiens) (O75469 whole entry, looked up): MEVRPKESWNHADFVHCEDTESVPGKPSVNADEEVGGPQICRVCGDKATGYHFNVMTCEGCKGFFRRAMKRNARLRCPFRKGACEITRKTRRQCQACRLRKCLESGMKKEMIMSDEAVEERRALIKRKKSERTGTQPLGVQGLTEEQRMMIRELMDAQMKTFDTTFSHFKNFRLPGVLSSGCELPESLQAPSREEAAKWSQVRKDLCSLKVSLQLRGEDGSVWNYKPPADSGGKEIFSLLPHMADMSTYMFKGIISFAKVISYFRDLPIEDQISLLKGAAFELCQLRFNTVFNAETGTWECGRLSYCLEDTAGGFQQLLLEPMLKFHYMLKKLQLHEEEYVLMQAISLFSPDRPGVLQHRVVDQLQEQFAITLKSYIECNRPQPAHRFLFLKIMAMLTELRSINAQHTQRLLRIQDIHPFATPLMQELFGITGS
Chain of Progesterone receptor (Homo sapiens) (P06401 whole entry, looked up): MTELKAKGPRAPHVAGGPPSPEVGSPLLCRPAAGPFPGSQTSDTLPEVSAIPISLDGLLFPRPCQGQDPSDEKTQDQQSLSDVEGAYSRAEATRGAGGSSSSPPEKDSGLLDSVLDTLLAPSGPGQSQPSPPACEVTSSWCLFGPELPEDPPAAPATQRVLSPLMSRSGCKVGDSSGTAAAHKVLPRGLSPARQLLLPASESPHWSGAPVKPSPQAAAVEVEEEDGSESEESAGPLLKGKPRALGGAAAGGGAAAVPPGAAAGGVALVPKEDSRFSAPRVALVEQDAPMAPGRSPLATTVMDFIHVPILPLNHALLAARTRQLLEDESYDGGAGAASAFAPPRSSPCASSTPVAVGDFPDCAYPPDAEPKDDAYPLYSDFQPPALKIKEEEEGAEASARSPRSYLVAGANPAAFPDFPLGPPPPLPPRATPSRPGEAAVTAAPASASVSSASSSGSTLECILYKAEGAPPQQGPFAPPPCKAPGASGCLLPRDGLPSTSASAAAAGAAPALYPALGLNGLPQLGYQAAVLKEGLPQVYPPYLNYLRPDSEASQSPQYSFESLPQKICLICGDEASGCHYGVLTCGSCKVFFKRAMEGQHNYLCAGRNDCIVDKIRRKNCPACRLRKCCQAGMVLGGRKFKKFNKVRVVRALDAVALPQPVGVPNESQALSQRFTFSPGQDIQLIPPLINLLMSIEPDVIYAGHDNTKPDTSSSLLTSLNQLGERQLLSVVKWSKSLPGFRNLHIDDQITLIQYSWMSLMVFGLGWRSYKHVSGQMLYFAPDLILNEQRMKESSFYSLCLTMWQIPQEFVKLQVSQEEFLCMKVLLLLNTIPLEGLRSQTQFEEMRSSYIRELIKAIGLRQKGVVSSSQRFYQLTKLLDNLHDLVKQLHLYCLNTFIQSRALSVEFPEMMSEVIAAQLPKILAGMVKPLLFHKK
Chain of Thyrotropin-releasing hormone receptor (Homo sapiens) (P34981 whole entry, looked up): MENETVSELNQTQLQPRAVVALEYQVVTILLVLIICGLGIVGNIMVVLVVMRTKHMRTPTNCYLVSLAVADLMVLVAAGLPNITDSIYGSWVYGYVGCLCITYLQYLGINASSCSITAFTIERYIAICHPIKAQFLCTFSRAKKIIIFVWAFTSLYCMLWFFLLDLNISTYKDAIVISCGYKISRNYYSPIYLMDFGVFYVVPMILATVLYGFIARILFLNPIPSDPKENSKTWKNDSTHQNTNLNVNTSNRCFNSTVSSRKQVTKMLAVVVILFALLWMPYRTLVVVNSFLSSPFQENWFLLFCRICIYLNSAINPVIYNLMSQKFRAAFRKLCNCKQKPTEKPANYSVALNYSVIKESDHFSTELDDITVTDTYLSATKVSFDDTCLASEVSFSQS

`CN(C)CCCNCCC#N`: the outcome in assay [1], in [6], in [7], in [8], in assay [10] and in assay [12] was inactive. The Potency result in assay [2], in [3], in assay [4], in assay [5], in assay [9] and in assay [11] was “inactive” each time. Further, the Potency entry in assay [13] and in assay [14] was “inactive” each time.
Turning to `C=CCOCC(O)CCl` (configuration not stated), the outcome in [1], in assay [16], in assay [17], in [6], in [7] and in assay [8] was inactive. Moreover, the result in [10] was inactive. Also, the Potency result in [2], in assay [3], in [4], in assay [15], in [5] and in assay [9] was “inactive” in each case. Moreover, the Potency result in [11], in assay [13] and in assay [14] was “inactive” throughout.
Regarding `COc1ccc(N=Nc2cc(C)c(N=Nc3ccc(S(=O)(=O)O)cc3)cc2OC)cc1`, the result in assay [1], in assay [18], in assay [16], in assay [6], in assay [7] and in assay [8] was inactive. The call in [10] was inactive. Moreover, the Potency is 27.3 µM (active) in [2], 54.5 µM (active) in [11] and 30.6 µM (active) in assay [13]. The Potency entry in assay [3], in assay [15], in [5] and in assay [14] was “inactive” each time.
For `Cn1c(=O)c2c(ncn2CC2OCCO2)n(C)c1=O`, the compound was classed as inactive in [1], in assay [16], in assay [6], in assay [7], in assay [8] and in [10]. Besides, the Potency result in [2], in assay [3], in assay [4], in assay [15], in assay [5] and in [11] was “inactive” in each case. For the same compound, the Potency result in assay [13] and in assay [14] was “inactive” throughout.
Regarding `CCNC(=O)NCCCOc1cccc(CN2CCCCC2)c1`, the result in assay [1], in assay [16], in assay [17], in [6], in [7] and in assay [8] was inactive. Besides, the call in assay [10] was inactive. In addition, the Potency entry in assay [2], in [3], in assay [4], in assay [15], in assay [5] and in assay [9] was “inactive” each time. Moreover, the Potency entry in assay [13] is “inactive”. Besides, the Potency in [14] was 29.8 µM (active).
In the case of `CO[Si](CCCCl)(OC)OC`, the compound was classed as inactive in [1], in [16], in [17], in assay [6], in assay [7] and in assay [8]. Besides, the compound was called inactive in assay [10] and in assay [12]. Besides, the Potency entry in assay [2], in assay [3], in assay [15], in assay [9], in [11] and in assay [13] was “inactive” in each case. In addition, the Potency entry in assay [14] was “inactive”.
As for `CCCCCCCC[Si](OCC)(OCC)OCC`, the result in [1], in assay [16], in assay [17], in [6], in assay [7] and in [8] was inactive. For the same compound, the compound was classed as inactive in [10] and in assay [12]. Further, the Potency result in assay [3], in assay [4], in assay [5], in assay [9], in assay [11] and in assay [14] was “inactive” each time.
Turning to `O=CO`, the activity change, negative = cytotoxicity in [1] was 7.25% [at 8.39 µM]; in assay [2], -5.19% [at 8.39 µM]; in [15] it was 2.97% [at 8.39 µM]; in assay [5] it was 21.2% [at 8.39 µM]; in [17] it was 8.49% [at 6.97 µM]; in [9], -2.18% [at 8.39 µM]. Also, the activity change, negative = cytotoxicity in assay [11] is -2.32% [at 8.39 µM]; in assay [13], 4.68% [at 8.39 µM]. Moreover, the Potency in assay [3] was 2.51 µM (active). The activity change, negative = inhibition in [4] was 8.24% [at 8.39 µM]. Also, the viability change, negative = cytotoxic in assay [16] is -0.889% [at 6.97 µM]. In assay [6], the activation is 2.26% [at 6.97 µM]. For the same compound, the caspase activation in [10] is 0.203% [at 8.39 µM]. In assay [12], the caspase-3/7 activation is 0.126% [at 8.39 µM].
Turning to `N#CCCOCCOCCC#N`, the compound was classed as inactive in [1], in [18], in assay [16], in [6], in [7] and in [8]. Also, the result in assay [10] and in [12] was inactive. Further, the Potency entry in assay [3], in assay [4], in assay [15], in [5], in [9] and in [11] was “inactive” each time. In addition, the Potency result in assay [13] and in [14] was “inactive” each time.
